Data: PubChem BioAssay AID1159580 (chemical genetic matrix, 2015)
Out of some 5,500 compounds screened, about 2,000 (36%) were called active. Inconclusive results (about 18%) are left out. Cut-off read from the data, not from the text of the source: active = normalized growth mostly below about 0.91 (no sharp cut-off); inconclusive = no clear call, values can overlap the other calls; inactive = mostly above about 0.92. The list shows a part of the results.

Experiment: chemical genetic growth profiling, strain panel (AID 1159580);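 note: tested at 20 µM; growth read once vehicle control cultures reached saturation at 30 °C; 1 = growth at the plate median or of vehicle wells; lower values mean less growth of the strain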
Conditions: S. cerevisiae deletion strains, growth OD

Measured: normalized growth

C#C[C@@H]1CC2C3CCC4=C[C@@H](OC(C)=O)CCC4C3CC[C@]2(C)[C@H]1OC(C)=O (stereo partly drawn)
inactive: locus YHR030C, strain SLT2, stronger effect = lower value 1 | locus YHR079C, strain IRE1, stronger effect = lower value 0.929 | locus YJL095W, strain BCK1, stronger effect = lower value 0.951 | locus YJR066W, strain TOR1, stronger effect = lower value 0.947 | locus YLR113W, strain HOG1, stronger effect = lower value 0.912 | locus YNL183C, strain NPR1, stronger effect = lower value 0.903 | locus YOR231W, strain MKK1, stronger effect = lower value 0.946 | locus YPL256C, strain CLN2, stronger effect = lower value 0.936
